This note sets out measurements from article PMC12136788.

Whole data set: some 24,000 sequences, median “enrichment r” near 0.99, cut for the highest 2% near 3.7. Shown is part of a subset that was picked to be rich in the highest values.

T1: UNK ZnF1-3 (human, UniProt Q9C0B0 31-174)
T1 sequence: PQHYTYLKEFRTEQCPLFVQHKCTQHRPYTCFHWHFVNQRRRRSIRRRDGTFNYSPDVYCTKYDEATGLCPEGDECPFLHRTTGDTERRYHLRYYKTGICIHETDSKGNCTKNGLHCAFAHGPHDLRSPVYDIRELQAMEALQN

B1: chr1:35656432:35656433:-_ENSG00000116560_ENST00000357214|perfect_dup|motif|central (ssRNA)
RNA: GGGAGUUCUACAGUCCGACGAUCAGAUCUUCCGCGAUCAUCCACAAUUACAACAGCCCUUUCAAUAGGACCAAACUGGCGGAAGGCCUCUUCCAAAAGUUCGUUGGAAACAUAAGGAGAGAGAUUUCGAACAGACAGGGCUGCCAACAGAGGAUUGAGCAUCA
B2: 17381947_17386413_246_CDS_ENSMUSG00000041720_ENSMUST00000036161|mouse|control|control (ssRNA)
RNA: GGGAGUUCUACAGUCCGACGAUCGCAGAAGCUGAAGCUCUCUGCAACUGGGAGGUUACCUCUGCCUUUCCGAGCUGUGCUUUCUUCUACCCAAUACACUUUUGGAAGACCCCUGAGAAGUCGAAGAAGAUAAGGAACAACACACAACAGAGGAUUGAGCAUCA
B3: 235582851_235590549_671_CDS_ENSG00000116957_ENST00000366601|human|control|control (ssRNA)
RNA: GGGAGUUCUACAGUCCGACGAUCAUUAAGGACUUCCAGGUGUCUGAGCUGAUCAGCAAUGUGUAUCACUUCAUCCCAUGAUGACAACAGGUUUUUUGACAAAUCUACCUUUCUGAUAUUAGGACAUGCUUCAGCAACUCCUCCCAACAGAGGAUUGAGCAUCA
B4: chr16:94690093:94690094:+_ENSMUSG00000040785_ENSMUST00000117648|mus_hu|mus_mus_mus_hu_True|18_98 (ssRNA)
RNA: GGGAGUUCUACAGUCCGACGAUCGGGCUGGGAUGACAGCAGACAGCCCUCGAUUCCAGGGGGAAAAAGUCUUAGUCGAUACUAAUUAAAAAGUGUUAAUGAUUUUUGAAAAUCAGAUGUAGAUUAAAAAAGAUGAAAAGCAAACAACAGAGGAUUGAGCAUCA
B5: chr16:94690093:94690094:+_ENSMUSG00000040785_ENSMUST00000117648|mus_hu|mus_mus_mus_hu_True|1_68 (ssRNA)
RNA: GGGAGUUCUACAGUCCGACGAUCGGGCUGGGAUGACGGACACACAGCCUCGAUUCCAGGGGGAAAAAAAAAUAGCCGAUACUAAUUAAAAAGUGUUAAUGAUUUUUGAAAAUCAGAUUACAUCUAUAAAAGAUGAAAGCACUUCAACAGAGGAUUGAGCAUCA
B6: chr16:94690093:94690094:+_ENSMUSG00000040785_ENSMUST00000117648|mus_hu|mus_mus_mus_hu_True|68_78 (ssRNA)
RNA: GGGAGUUCUACAGUCCGACGAUCGGGCUGGGAUGACGGACACACAGCCUCGAUUCCGGUAAAAAAAAAAAAUAGCCGAUACUAAUUAAAAAGUGUUAAUGAUUUUUGAAAAUCAGAUUACAUCUAUAAAAGAUGAAAAGCAAACAACAGAGGAUUGAGCAUCA
B7: chr16:94690093:94690094:+_ENSMUSG00000040785_ENSMUST00000117648|mus_hu|mus_mus_mus_hu_True|48_48 (ssRNA)
RNA: GGGAGUUCUACAGUCCGACGAUCGGGCUGGGAUGACGGACACACAGCCUCGAUUCCAGGGGGAAAAAGUCUUAGUCGAUACUAAUUUAAAAAGUAUAAUGAUUUUUGAAAAUCAGAUUACAUCUAUAAAAGAUGAAAAGCAAACAACAGAGGAUUGAGCAUCA
B8: chr17:6086338:6086339:+_ENSMUSG00000034345_ENSMUST00000039487|mus_mus|motif|central (ssRNA)
RNA: GGGAGUUCUACAGUCCGACGAUCUGACUGAAAUAUAAAAUCCAGUAGUGCUCCAAUACAGCUAGAGUGUCCAUAAAAAUCGGUCUUCUACUUAAUUCUUAGUAUCAGGUGUGUAAGUAACAAUCCACUGGAAAGUUUACAUUACAACAGAGGAUUGAGCAUCA
B9: chr16:94690093:94690094:+_ENSMUSG00000040785_ENSMUST00000117648|mus_hu|mus_mus_mus_hu_True|18_78 (ssRNA)
RNA: GGGAGUUCUACAGUCCGACGAUCGGGCUGGGAUGACGGACACACAGCCUCGAUUCCGGUAAAAAAAAGUCUUAGUCGAUACUAAUUAAAAAGUGUUAAUGAUUUUUGAAAAUCAGAUGUAGAUUAAAAAAGAUGAAAAGCAAACAACAGAGGAUUGAGCAUCA
B10: chr5:74677807:74677808:-_ENSG00000113163_ENST00000380494|hu_mus|motif|central (ssRNA)
RNA: GGGAGUUCUACAGUCCGACGAUCACGGACACAUCGAUUGUUCAGAGGAGCACUAUCAUGAUCCACAGAAAAAUUACAAACGGUCCAAGUUUCAGGAUCAUUUUCAGUCAAGGCUGGGAUCUUUCGAAUAGCAGAAAGAUACAGCAACAGAGGAUUGAGCAUCA
B11: chr16:94690093:94690094:+_ENSMUSG00000040785_ENSMUST00000117648|mus_hu|mus_mus_mus_hu_True|8_98 (ssRNA)
RNA: GGGAGUUCUACAGUCCGACGAUCGGGCUGGGAUGACAGCAGACAGCCCUCGAUUCCAGGGGGAAAAAGUCUUAGUCGAUACUAAUUAAAAAGUGUUAAUGAUUUUUGAAAAUCAGAUUACAUCUAUUUGAAUCAUAAAGCAAACAACAGAGGAUUGAGCAUCA
B12: chr16:94690093:94690094:+_ENSMUSG00000040785_ENSMUST00000117648|mus_hu|mus_mus_mus_hu_True|18_38 (ssRNA)
RNA: GGGAGUUCUACAGUCCGACGAUCGGGCUGGGAUGACGGACACACAGCCUCGAUUCCAGGGGGAAAAAGUCUUAGUCGAUACUAAUUAAAAAGUGUUUUUAUAAUUGGAAAAUCAGAUGUAGAUUAAAAAAGAUGAAAAGCAAACAACAGAGGAUUGAGCAUCA
B13: chr16:94664806:94664807:+_ENSMUSG00000040785_ENSMUST00000117648|mus_hu|motif|central (ssRNA)
RNA: GGGAGUUCUACAGUCCGACGAUCAUGAUGACCCUCAAAAUAGGCAGCAGCAUUUUUAUCUGCUCUGUCAUUGGCGGCAAAAGACGGCACCACUGGUACUGAUCUUGGUAGCUGAUAUUCAGGAGAAAGGCUGGCCAAGGGUGUCAACAGAGGAUUGAGCAUCA
B14: chr7:7679991:7679992:-_ENSG00000106399_ENST00000396682|hu_hu|hu_hu_hu_mus_False|1_8 (ssRNA)
RNA: GGGAGUUCUACAGUCCGACGAUCUGGGAUGAAUCUUUUCCAGCUUCCCCACGAAGCACACGGGCCGGUCGAUAUACUGUGGUAACAUGCUGGCGUUGACGCGCGCUUUGGGGAGCUGCAUUAUGUCCACCAUGAUUAUGGUCCCAACAGAGGAUUGAGCAUCA

In the test the target is T1, UNK ZnF1-3. The test can be described thus: nsRBNS (natural sequence RNA bind-n-seq); RBNS binding buffer (assumed for nsRBNS): 25 mM Tris pH 7.5, 150 mM KCl, 3 mM MgCl2, 0.01% Triton X-100, 500 ug/ml BSA, 20 U/ml SUPERase-In, 4 C; UNK is unkempt and MSI1 is Musashi-1; names of the RNAs are library labels; protein concentration not given here; high values mean tight binding.
B1: the binding signal came to 1.13 enrichment R.

In turn, B2 came in with a binding signal of 0.848 enrichment R. For the molecule B3, the binding signal turned out to be 0.938 enrichment R. Consider B4, for which the binding signal is 4.09 enrichment R.

On to B5, for which the binding signal was determined as 1.12 enrichment R. The value for B6 was 5.49 enrichment R; that for B7 was 0.836 enrichment R; that for B8 was 0.812 enrichment R.

In turn, B9 showed a binding signal of 3.5 enrichment R. In turn, B10 came in with a binding signal of 1.36 enrichment R. Take B11: the binding signal is 0.999 enrichment R. B12 registered a binding signal of 3.69 enrichment R.

Molecule B13 returned a binding signal of 1.61 enrichment R. The value for B14 was 0.387 enrichment R.
